PubChem BioAssay
Calls of active or inactive are those of the source.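 Rule for the calls: active = normalized viability below 100% at a tested concentration; inactive = the rest.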

experiment: ovarian cancer cell viability with rucaparib, profiling panel, oncology-focused library, rucaparib conditional (AID 1508598); conditions: patient-derived ovarian cancer cells, CellTiter-Glo viability, 144 h; at 0.00488 µM; OCI-P5x cells; with rucaparib 20 µM; stronger effect = lower value; 100% = cells with rucaparib alone

Row | Structure (SMILES) | viability
1 | CS(=O)c1ccc(-c2nc(-c3ccc(F)cc3)c(-c3ccncc3)[nH]2)cc1 (stereo not given) | 108% (inactive)
2 | O=c1cc(-c2cccc3c2Sc2ccccc2S3)oc(N2CCOCC2)c1 | 100% (inactive)
3 | O=C(O)c1ccc(-c2c[nH]c3ncc(-c4ccccc4)cc23)cc1C1CCCC1 | 101% (inactive)
4 | N#Cc1c(O)c2c(-c3ccc(-c4ccccc4O)cc3)csc2[nH]c1=O | 116% (inactive)
5 | O=c1[nH]c(-c2ccc(C(F)(F)F)cc2)nc2c1CSCC2 | 110% (inactive)

same assay, conditions: patient-derived ovarian cancer cells, CellTiter-Glo viability, 144 h; at 0.00488 µM; OCI-P5x cells; without rucaparib; stronger effect = lower value

Row | Structure (SMILES) | viability
6 | CS(=O)c1ccc(-c2nc(-c3ccc(F)cc3)c(-c3ccncc3)[nH]2)cc1 (stereo not given) | 111% (inactive)
7 | O=c1cc(-c2cccc3c2Sc2ccccc2S3)oc(N2CCOCC2)c1 | 103% (inactive)
8 | O=C(O)c1ccc(-c2c[nH]c3ncc(-c4ccccc4)cc23)cc1C1CCCC1 | 100% (inactive)
9 | N#Cc1c(O)c2c(-c3ccc(-c4ccccc4O)cc3)csc2[nH]c1=O | 113% (inactive)
10 | O=c1[nH]c(-c2ccc(C(F)(F)F)cc2)nc2c1CSCC2 | 99.8% (active)

same assay, conditions: patient-derived ovarian cancer cells, CellTiter-Glo viability, 144 h; at 0.0195 µM; OCI-C5x cells; with rucaparib 10 µM; stronger effect = lower value; 100% = cells with rucaparib alone

Row | Structure (SMILES) | viability
11 | CS(=O)c1ccc(-c2nc(-c3ccc(F)cc3)c(-c3ccncc3)[nH]2)cc1 (stereo not given) | 128% (inactive)
12 | O=c1cc(-c2cccc3c2Sc2ccccc2S3)oc(N2CCOCC2)c1 | 117% (inactive)
13 | O=C(O)c1ccc(-c2c[nH]c3ncc(-c4ccccc4)cc23)cc1C1CCCC1 | 118% (inactive)
14 | N#Cc1c(O)c2c(-c3ccc(-c4ccccc4O)cc3)csc2[nH]c1=O | 112% (inactive)
15 | O=c1[nH]c(-c2ccc(C(F)(F)F)cc2)nc2c1CSCC2 | 109% (inactive)

same assay, conditions: patient-derived ovarian cancer cells, CellTiter-Glo viability, 144 h; at 0.0195 µM; OCI-C5x cells; without rucaparib; stronger effect = lower value

Row | Structure (SMILES) | viability
16 | CS(=O)c1ccc(-c2nc(-c3ccc(F)cc3)c(-c3ccncc3)[nH]2)cc1 (stereo not given) | 145% (inactive)
17 | O=c1cc(-c2cccc3c2Sc2ccccc2S3)oc(N2CCOCC2)c1 | 132% (inactive)
18 | O=C(O)c1ccc(-c2c[nH]c3ncc(-c4ccccc4)cc23)cc1C1CCCC1 | 115% (inactive)
19 | N#Cc1c(O)c2c(-c3ccc(-c4ccccc4O)cc3)csc2[nH]c1=O | 122% (inactive)
20 | O=c1[nH]c(-c2ccc(C(F)(F)F)cc2)nc2c1CSCC2 | 102% (inactive)

same assay, conditions: patient-derived ovarian cancer cells, CellTiter-Glo viability, 144 h; at 0.0195 µM; OCI-P5x cells; with rucaparib 20 µM; stronger effect = lower value; 100% = cells with rucaparib alone

Row | Structure (SMILES) | viability
21 | CS(=O)c1ccc(-c2nc(-c3ccc(F)cc3)c(-c3ccncc3)[nH]2)cc1 (stereo not given) | 108% (inactive)
22 | O=c1cc(-c2cccc3c2Sc2ccccc2S3)oc(N2CCOCC2)c1 | 98% (active)
23 | O=C(O)c1ccc(-c2c[nH]c3ncc(-c4ccccc4)cc23)cc1C1CCCC1 | 97.8% (active)
24 | N#Cc1c(O)c2c(-c3ccc(-c4ccccc4O)cc3)csc2[nH]c1=O | 116% (inactive)
25 | O=c1[nH]c(-c2ccc(C(F)(F)F)cc2)nc2c1CSCC2 | 114% (inactive)

same assay, conditions: patient-derived ovarian cancer cells, CellTiter-Glo viability, 144 h; at 0.0195 µM; OCI-P5x cells; without rucaparib; stronger effect = lower value

Row | Structure (SMILES) | viability
26 | CS(=O)c1ccc(-c2nc(-c3ccc(F)cc3)c(-c3ccncc3)[nH]2)cc1 (stereo not given) | 108% (inactive)
27 | O=c1cc(-c2cccc3c2Sc2ccccc2S3)oc(N2CCOCC2)c1 | 64.5% (active)
28 | O=C(O)c1ccc(-c2c[nH]c3ncc(-c4ccccc4)cc23)cc1C1CCCC1 | 103% (inactive)
29 | N#Cc1c(O)c2c(-c3ccc(-c4ccccc4O)cc3)csc2[nH]c1=O | 114% (inactive)
30 | O=c1[nH]c(-c2ccc(C(F)(F)F)cc2)nc2c1CSCC2 | 113% (inactive)

same assay, conditions: patient-derived ovarian cancer cells, CellTiter-Glo viability, 144 h; at 0.0781 µM; OCI-C5x cells; with rucaparib 10 µM; stronger effect = lower value; 100% = cells with rucaparib alone

Row | Structure (SMILES) | viability
31 | CS(=O)c1ccc(-c2nc(-c3ccc(F)cc3)c(-c3ccncc3)[nH]2)cc1 (stereo not given) | 127% (inactive)
32 | O=c1cc(-c2cccc3c2Sc2ccccc2S3)oc(N2CCOCC2)c1 | 116% (inactive)
33 | O=C(O)c1ccc(-c2c[nH]c3ncc(-c4ccccc4)cc23)cc1C1CCCC1 | 95.5% (active)
34 | N#Cc1c(O)c2c(-c3ccc(-c4ccccc4O)cc3)csc2[nH]c1=O | 113% (inactive)
35 | O=c1[nH]c(-c2ccc(C(F)(F)F)cc2)nc2c1CSCC2 | 110% (inactive)

same assay, conditions: patient-derived ovarian cancer cells, CellTiter-Glo viability, 144 h; at 0.0781 µM; OCI-C5x cells; without rucaparib; stronger effect = lower value

Row | Structure (SMILES) | viability
36 | CS(=O)c1ccc(-c2nc(-c3ccc(F)cc3)c(-c3ccncc3)[nH]2)cc1 (stereo not given) | 164% (inactive)
37 | O=c1cc(-c2cccc3c2Sc2ccccc2S3)oc(N2CCOCC2)c1 | 119% (inactive)
38 | O=C(O)c1ccc(-c2c[nH]c3ncc(-c4ccccc4)cc23)cc1C1CCCC1 | 112% (inactive)
39 | N#Cc1c(O)c2c(-c3ccc(-c4ccccc4O)cc3)csc2[nH]c1=O | 127% (inactive)
40 | O=c1[nH]c(-c2ccc(C(F)(F)F)cc2)nc2c1CSCC2 | 104% (inactive)

same assay, conditions: patient-derived ovarian cancer cells, CellTiter-Glo viability, 144 h; at 0.0781 µM; OCI-P5x cells; with rucaparib 20 µM; stronger effect = lower value; 100% = cells with rucaparib alone

Row | Structure (SMILES) | viability
41 | CS(=O)c1ccc(-c2nc(-c3ccc(F)cc3)c(-c3ccncc3)[nH]2)cc1 (stereo not given) | 108% (inactive)
42 | O=c1cc(-c2cccc3c2Sc2ccccc2S3)oc(N2CCOCC2)c1 | 106% (inactive)
43 | O=C(O)c1ccc(-c2c[nH]c3ncc(-c4ccccc4)cc23)cc1C1CCCC1 | 95.2% (active)
44 | N#Cc1c(O)c2c(-c3ccc(-c4ccccc4O)cc3)csc2[nH]c1=O | 119% (inactive)
45 | O=c1[nH]c(-c2ccc(C(F)(F)F)cc2)nc2c1CSCC2 | 106% (inactive)
